# In PubChem BioAssay (NCATS):
# Records with an inconclusive call do not appear. Where a call stands in place of a potency, no number is given. A number with no mark means an inactive call. Activity calls are given as the source filed them. Calls follow the shape of the dose curve; as a rule, active = well fitted curve in the direction sought with a large enough effect; inconclusive = small, poorly fitted or top-dose-only effect, or another doubt; inactive = no such curve, though single readings can be large; an effect the other way counts as inactive or inconclusive.
# Tests used:
# [1] = biological target: Aldehyde dehydrogenase, mitochondrial (Homo sapiens) (UniProt P05091); assay: qHTS for Inhibitors of the Aldehyde Dehydrogenase Family (ALDH2) Primary screen (AID 2061308); also: nearly all actives have a fitted effect of over 55% in size; also: potency is read from the fitted curve at half-maximal effect
# [2] = biological target: Retinaldehyde dehydrogenase 3 (Homo sapiens) (UniProt P47895); assay: qHTS for Inhibitors of the Aldehyde Dehydrogenase Family (ALDH1A3) Validation screen (AID 2061312); also: nearly all actives have a fitted effect of over 45% in size
# [3] = biological target: Retinaldehyde dehydrogenase 3 (Homo sapiens) (UniProt P47895); assay: qHTS for Inhibitors of the Aldehyde Dehydrogenase Family (ALDH1A3) Primary screen (AID 2061315)
# [4] = BET inhibitor-based combinations targeting novel dependencies in MECOM-rearranged (r) AML: SET-2 cell line (AID 2202231); details: SET-2 AML cells viability, CellTiter-Glo luminescence, 48 h; viability: stronger effect = lower value, concentration not given here; also: nearly all actives have a fitted effect of over 35% in size; also: potency is read from the fitted curve at half-maximal effect
# In short: (§1)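 Viability of cells (500 per well) is scored by luminescent CellTiter-Glo at 48 hr post-dosing. Eleven-point titrations are normalized to DMSO and empty controls and reduced to AUC values.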
# [5] = BET inhibitor-based combinations targeting novel dependencies in MECOM-rearranged (r) AML: OCI-AML3 cell line (AID 2202232); details: Potency: OCI-AML3 viability; also: potency is read from the fitted curve at half-maximal effect; nearly all actives have a fitted effect of over 35% in size
# In short: as §1
# [6] = BET inhibitor-based combinations targeting novel dependencies in MECOM-rearranged (r) AML: MV-4-11 cell line (AID 2202233); also: potency is read from the fitted curve at half-maximal effect; nearly all actives have a fitted effect of over 45% in size
# In short: (§2)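 Using pin-tool transfer, drugs were added in 11 doses to cells (500/well), incubated 48 hr, and assessed with CellTiter-Glo. Z-AUC is a mean-centring transformation applied separately to each screened line.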
# [7] = BET inhibitor-based combinations targeting novel dependencies in MECOM-rearranged (r) AML: HNT-34 cell line (AID 2202234); also: potency is read from the fitted curve at half-maximal effect; nearly all actives have a fitted effect of over 35% in size
# In short: as §2
# [8] = BET inhibitor-based combinations targeting novel dependencies in MECOM-rearranged (r) AML: UCSD-AML1 cell line (AID 2202235); also: nearly all actives have a fitted effect of over 40% in size; also: potency is read from the fitted curve at half-maximal effect
# In short: as §2
# [9] = BET inhibitor-based combinations targeting novel dependencies in MECOM-rearranged (r) AML: AML-191 cell line (AID 2202236; also: potency is read from the fitted curve at half-maximal effect; nearly all actives have a fitted effect of over 35% in size)
# In short: as §1
# [10] = BET inhibitor-based combinations targeting novel dependencies in MECOM-rearranged (r) AML: AML-194 cell line (AID 2202237; also: potency is read from the fitted curve at half-maximal effect; nearly all actives have a fitted effect of over 40% in size)
# In short: as §1
# [11] = biological target: Retinal dehydrogenase 2 (Homo sapiens) (UniProt O94788); assay: qHTS for Inhibitors of the Aldehyde Dehydrogenase Family (ALDH1A2) Confirmation screens (AID 2061314); also: nearly all actives have a fitted effect of over 65% in size; also: potency is read from the fitted curve at half-maximal effect
# [12] = biological target: Aldehyde dehydrogenase 1A1 (Homo sapiens) (UniProt P00352); assay: qHTS for Inhibitors of the Aldehyde Dehydrogenase Family (ALDH1A1) Confirmatory screens (AID 2061316); also: potency is read from the fitted curve at half-maximal effect; nearly all actives have a fitted effect of over 65% in size
compound,measurement,setting,value
C#CCNCc1cc2cc(OCc3ccccc3)ccc2[nH]1,Potency,[1],inactive
same,Potency,[2],inactive
same,Potency,[3],inactive
CC(C)Oc1ccc(C(=O)NC(CNC(=O)CN(C)C)Cc2ccc(-c3cn4cccc(C(C)O)c4n3)cc2)cc1Cl (configuration not stated),Potency,[1],inactive
same,Potency,[2],inactive
same,Potency,[3],inactive
NC(=O)C(CCC(F)(F)F)N(Cc1ccc(-c2ncon2)cc1F)S(=O)(=O)c1ccc(Cl)cc1 (configuration not stated),Potency,[1],inactive
same,Potency,[2],inactive
same,Potency,[3],inactive
CCc1cnn2c(NCc3ccc[n+]([O-])c3)cc(N3CCCCC3CCO)nc12 (configuration not stated),Potency,[1],inactive
same,Potency,[2],inactive
same,Potency,[3],inactive
OC(CNCCc1c[nH]c2ccccc12)Cn1c2ccccc2c2ccccc21 (configuration not stated),Potency,[1],inactive
same,Potency,[2],inactive
same,Potency,[3],inactive
COc1ccc(NS(=O)(=O)c2sc3ccc(Cl)cc3c2C)cc1N1CCNCC1,Potency,[1],inactive
same,Potency,[2],inactive
same,Potency,[3],inactive
COC(C)(C)CCn1nc(Nc2c(C)cccc2C)c2cnc(Nc3ccc(OCCN4CCCC4)c(F)c3)nc21,Potency,[1],inactive
same,Potency,[2],inactive
same,Potency,[3],inactive
same,Potency,[4],18.6 µM (active)
same,Potency,[5],20.9 µM (active)
same,Potency,[6],5.25 µM (active)
same,Potency,[7],0.0661 µM (active)
same,Potency,[8],9.34 µM (active)
same,Potency,[9],14.8 µM (active)
same,Potency,[10],14.8 µM (active)
Cc1ccc2nc(NC(=O)CSc3nc4c(c(=O)n3-c3ccc(F)cc3)SCC4)sc2c1,Potency,[1],inactive
same,Potency,[2],inactive
same,Potency,[3],inactive
CS(=O)(=O)N1CCN(c2nc(-c3ccc(Br)cc3)cs2)CC1,Potency,[1],inactive
same,Potency,[11],inactive
same,Potency,[3],inactive
COCCOC(=O)C1=C(C)NC2=C(C(=O)CC(c3ccccc3OC)C2)C1c1cccc(O)c1 (configuration not stated),Potency,[1],inactive
same,Potency,[2],inactive
same,Potency,[3],inactive
same,Potency,[4],16.6 µM (active)
same,Potency,[5],7.42 µM (active)
same,Potency,[6],5.25 µM (active)
same,Potency,[9],14.8 µM (active)
CC(O)c1ccc(-c2ccc3ncnc(N4CCOCC4)c3c2)o1 (configuration not stated),Potency,[1],8.91 µM (active)
same,Potency,[11],14.2 µM (active)
same,Potency,[3],inactive
same,Potency,[12],11.3 µM (active)
O=C(/C=C\n1cnc(-c2cc(C(F)(F)F)cc(C(F)(F)F)c2)n1)N1CC(F)(F)C1,Potency,[1],inactive
same,Potency,[2],inactive
same,Potency,[3],inactive
same,Potency,[4],1.66 µM (active)
same,Potency,[6],1.32 µM (active)
same,Potency,[7],5.25 µM (active)
same,Potency,[8],0.934 µM (active)
same,Potency,[9],1.32 µM (active)
same,Potency,[10],1.05 µM (active)
O=C(Nc1ncc(Cc2ccc(C(F)(F)F)cc2)s1)c1ccc(-c2ccc([N+](=O)[O-])cc2)o1,Potency,[1],inactive
same,Potency,[11],22.5 µM (active)
same,Potency,[3],inactive
O=C(N[C@H]1CCC[C@H](CO)C1)C1CCN(c2nc3cc(Cl)c(-c4ccc(Cl)cc4)cc3o2)CC1,Potency,[1],inactive
same,Potency,[2],inactive
same,Potency,[3],inactive
same,Potency,[4],20.9 µM (active)
same,Potency,[6],23.5 µM (active)
same,Potency,[8],inactive
Cc1ccc(CNc2ccc(N3CCOCC3)cc2)cc1,Potency,[1],inactive
same,Potency,[11],11.3 µM (active)
C=C(c1ccc(C(=O)O)cc1)c1cc2c(cc1C)C(C)(C)CCC2(C)C,Potency,[1],inactive
same,Potency,[2],inactive
same,Potency,[3],inactive
same,viability,[4],115%
same,Potency,[6],0.148 µM (active)
CON(C)C(=O)N1N=C(c2cc(F)ccc2F)S[C@@]1(CCCN)c1ccccc1,Potency,[1],inactive
same,Potency,[2],inactive
same,Potency,[3],inactive
same,Potency,[5],0.0093 µM (active)
same,Potency,[6],0.0118 µM (active)
same,Potency,[8],0.0105 µM (active)
same,Potency,[9],0.0132 µM (active)
O=C(NCC#CCSc1nnc(-c2cccc3ccccc23)o1)c1cccs1,Potency,[1],inactive
same,Potency,[11],12.7 µM (active)
same,Potency,[3],inactive
same,Potency,[12],8.96 µM (active)
CC(=O)Nc1ccc(-c2csc(N3CCC(C(N)=O)CC3)n2)cc1,Potency,[1],inactive
same,Potency,[11],22.5 µM (active)
same,Potency,[3],inactive
O=S(=O)(Nc1nccs1)c1ccc(Nc2nc(-c3ccc(F)cc3)cs2)cc1,Potency,[1],inactive
same,Potency,[11],14.2 µM (active)
same,Potency,[3],inactive
same,Potency,[12],11.3 µM (active)
CCOC(=O)[C@@H](N)Cc1ccc(-c2cc(O[C@H](c3ccc(Cl)cc3-n3ccc(C)n3)C(F)(F)F)nc(N)n2)cc1,Potency,[1],inactive
same,Potency,[2],inactive
same,Potency,[3],inactive
same,Potency,[4],26.3 µM (active)
same,Potency,[5],11.8 µM (active)
same,Potency,[6],9.34 µM (active)
same,Potency,[7],23.5 µM (active)
same,Potency,[8],inactive
same,Potency,[9],23.5 µM (active)
same,Potency,[10],26.3 µM (active)
O=C(Nc1cn[nH]c1-c1nc2ccc(CN3CCOCC3)cc2[nH]1)NC1CC1,Potency,[1],inactive
same,Potency,[2],inactive
same,Potency,[3],inactive
same,Potency,[5],4.68 µM (active)
same,Potency,[6],0.0263 µM (active)
same,Potency,[7],0.332 µM (active)
same,Potency,[8],0.118 µM (active)
same,Potency,[9],2.09 µM (active)
same,Potency,[10],2.09 µM (active)
